Test results taken from PubChem BioAssay (NCATS).
Results filed as inconclusive are left out. Values without a mark were called inactive. The source made the active and inactive calls.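 Rule for the calls: active = dose-dependent loss of cell ATP signal giving a full or clear fitted curve, ranked by lower potency value; inconclusive = weak partial curve or response only at the top dose; inactive = no loss of viability signal.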

experiment: Cell Viability - Jurkat (AID 426); conditions: qHTS;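 note: cells exposed to compound for 40 hours at 37 °C before ATP read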
Excerpt: NIH Chemical Genomics Center [NCGC]
NIH Molecular Libraries Screening Centers Network [MLSCN]
National Institutes of Environmental Health Sciences [NIEHS]
National Toxicology Program [NTP]
We have developed a 1536-well cell-based assay for quantitative high throughput screening (qHTS) against a number of cell lines to determine in vitro cytotoxicity of small molecules. This particular assay uses the Jurkat cell line (Clone E6-1) which is derived from the human T cell leukemia.
NCGC Assay Protocol Summary:
The CellTiter-Glo luminescent cell viability assay (Promega) is a homogeneous method to measure the number of viable cells in culture. The end point readout of this assay is based on quantitation of intracellular ATP, an indicator of metabolic activity, using the luciferase reaction. Luciferase catalyzes the oxidation of beetle Luciferin to oxyluciferin and light in the presence of ATP. The luminescent signal is proportional to amount of ATP present.
Using the CellTiter-Glo luminescent cell viability assay, the amount of cellular ATP was measured in the Jurkat cell line with complete culture medium following compound treatment for 40 hours. The assay was performed in opaque white Kalypsys 1536-well plates. In the screen, tamoxifen and doxorubicin were used as positive controls. Library compounds were measured for their ability to cause acute toxicity in the cell line, as reflected by a decrease in intracellular ATP levels, in a concentration-dependent manner. […] AC50 values were determined from concentration-response data modeled with the standard Hill equation.
qHTS protocol for CellTiter Glo Jurkat cellular assay
[Step] [Parameter] [Value] [Description]
1. Reagent; 5 uL; 5000 Jurkat cells/well
3. Controls; 23 nL; Tamoxifen 0.34 uM to 100 uM & Doxorubicin 0.02 nM to 100 uM
4. Time; 40 hr; 37 °C incubation
5. Reagent; 5 uL; CellTiter Glo reagent
6. Time; 20 min; Room Temperature
7. Detection; Luminescence; Viewlux plate reader
Keywords: cell viability, cytotoxicity, Jurkat cell line, luminescence, NTPHTS, NTPHTS_NCGC, NIEHS, EPA, DSSTox, MLSMR, MLSCN, NIH Roadmap, qHTS, NCGC
Potency is the fitted concentration of half-maximal effect.

Row | Structure (SMILES) | Potency
1 | CCCCCCCC/C=C\CCCCCCCC(=O)O | > 92 µM
2 | CCOC(C)=O | > 92 µM
3 | CCCCCCCC(=O)O | > 92 µM
4 | CC(O)CO (stereo not given) | > 92 µM
5 | O=C(O)CCC(=O)C(=O)O | > 92 µM
6 | IC(I)I | > 92 µM
7 | CC1=C2[C@@H]([C@H](C)CC[C@H]2/C=C(\C)C(=O)O)[C@H](O)C1 | > 92 µM
8 | CCOc1ccc2c(c1)C(C)=CC(C)(C)N2 | > 92 µM
9 | CC(C)(C)NC(=O)[C@@H]1C[C@@H]2CCCC[C@@H]2CN1C[C@@H](O)[C@H](Cc1ccccc1)NC(=O)[C@H](CC(N)=O)NC(=O)c1ccc2ccccc2n1 | 46.4 µM (active)
10 | CC(C)=O | > 92 µM
11 | Cc1ccccc1 | > 92 µM
12 | Nc1ccn([C@H]2CS[C@@H](CO)O2)c(=O)n1 | > 92 µM
13 | O=CCCCC=O | 6.45 µM (active)
14 | CCCCC/C=C\C/C=C\CCCCCCCC(=O)O | > 92 µM
15 | O=S(=O)(O)O | > 92 µM
